Shown are actives, neighbours in structure and some others; about 11% of the full set was active somewhere.
HPGD block: qHTS Assay for Inhibitors of HPGD (15-Hydroxyprostaglandin Dehydrogenase). 15-hydroxyprostaglandin dehydrogenase [NAD(+)] (Homo sapiens), P15428. purified HPGD, NADH fluorescence kinetic, PGE2 substrate. Potency, µM, hits mostly inhibitors. 150,000 compounds, 4.3% hits
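20 nM HPGD preincubated 15 min at room temperature with compound in 50 mM Tris-HCl pH 8, 0.01% Tween 20. Started with 1 mM NAD+ and 30 uM prostaglandin E2; NADH fluorescence (360/450 nm) read 5 times over 30-s intervals, last minus first.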
ALDH1A1 block: qHTS Assay for Inhibitors of Aldehyde Dehydrogenase 1 (ALDH1A1). 220,000 compounds, 7.3% hits. Aldehyde dehydrogenase 1A1 (Homo sapiens), P00352. Potency, µM (series often up to 75.3 µM), usual class: inhibitors. Purified ALDH1A1, NADH fluorescence, propionaldehyde substrate
Target sequence (P00352 whole entry, looked up): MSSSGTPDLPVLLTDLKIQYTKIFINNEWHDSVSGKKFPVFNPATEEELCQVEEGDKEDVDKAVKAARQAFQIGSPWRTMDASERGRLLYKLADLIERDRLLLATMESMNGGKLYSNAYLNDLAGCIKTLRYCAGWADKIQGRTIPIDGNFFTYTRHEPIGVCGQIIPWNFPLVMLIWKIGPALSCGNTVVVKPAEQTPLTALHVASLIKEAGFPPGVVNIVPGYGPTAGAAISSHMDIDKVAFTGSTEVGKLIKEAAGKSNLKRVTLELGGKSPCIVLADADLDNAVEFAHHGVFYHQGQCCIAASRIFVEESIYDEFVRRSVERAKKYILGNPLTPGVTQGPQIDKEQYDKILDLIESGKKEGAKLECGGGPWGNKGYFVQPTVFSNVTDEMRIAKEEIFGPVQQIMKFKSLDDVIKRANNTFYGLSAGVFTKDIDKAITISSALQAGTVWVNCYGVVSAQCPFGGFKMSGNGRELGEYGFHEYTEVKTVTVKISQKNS
PNC inhibitor: High Content Assay for Compounds that inhibit the Assembly of the Perinucleolar Compartment; PC3M PTB-GFP, PNC prevalence imaging, 16 h; hits give low values; activity change (PNC), negative = inhibition, % at 10 µM; 140,000 compounds, 3.1% hits;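 active means readout at or below -70, meaning at least 70% loss of cells showing the perinucleolar compartment, a nuclear body marking cancer cells; inconclusive means readout between -30 and a set limit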
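PC3M cells stably expressing PTB-GFP, 750–1000 cells/well, treated 16 h at 37 °C with compound (23 nl of library stock), in duplicate. After paraformaldehyde fixation and Hoechst stain, imaged at 20x; PNC prevalence scored by image analysis.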
KDM4E inh: qHTS Assay for Inhibitors of Human Jumonji Domain Containing 2E (JMJD2E). Potency, µM (titrated, usually from 57.1 µM), hits mostly inhibitors. 230,000 compounds, 1.6% hits. JMJD2E catalytic domain, FDH-coupled NADH fluorescence (FDH is formaldehyde dehydrogenase); further: nearly all actives have a fitted effect of over 50% in size
A number is an active result; . = inactive; ? = inconclusive; / = no result shown; [ ] = dose if it differs, or a comment. Unless noted, the call rests on the fitted dose curve; in most records, active means well fitted inhibition curve with a large enough effect (not every such curve was filed as active); inconclusive means small, poorly fitted or top-dose-only effect, or another doubt; inactive means no such curve, though single readings can be large or run the other way.

SMILES | HPGD block | ALDH1A1 block | PNC inhibitor | KDM4E inh
Cc1cc(N2CCCCC2)ccc1[N+](=O)[O-] | 22µM | . | . | .
CC(C)(C)NC(=O)CN(C(=O)CN1C(=O)C(=O)c2ccccc21)C(C)(C)C | / | 0.126µM | / | .
O=C(c1cccc(F)c1)N1CCC2(CC1)CN(c1ccccc1)C2 | . | ? | / | /
O=C(NC(=S)Nc1cccc(Cl)c1N1CCCC1)c1ccc(-c2cccc([N+](=O)[O-])c2)o1 | . | 28µM | . | .
CCCCCCCc1c(O)nc(SCCN2CCOCC2)[nH]c1=O | / | ? | / | .
CN(Cc1cc(C(C)(C)C)cc(Br)c1O)Cc1cc(C(C)(C)C)cc(Br)c1O | . | .[13.5 µM] | / | /
COc1ccc(S(=O)(=O)N(C)C)cc1NC(=O)COC(=O)CC1CCCC1 | / | ? | / | .
CCCC(=O)Nc1cc(S(=O)(=O)N(CC)CC)ccc1Cl | . | 13µM | . | .
IC(I)I | . | 13µM | / | /
COc1ccc(-n2c(N)c(C(=O)NCC3CCCO3)sc2=S)cc1 (centres undefined) | 16µM | ? | . | .
COc1ccc(/C=C2\SC(=S)N(C(Cc3ccccc3)C(=O)O)C2=O)cc1 (centres undefined) | / | ? | / | .
FC(F)(F)c1ccccc1-c1ccc2ncnc(NCCN3CCOCC3)c2c1 | / | . | / | /
CC(C)CC1NC(=O)C(CCCN)NC(=O)C(C(C)C)NC(=O)C2CCCN2C(=O)C(Cc2ccccc2)NC(=O)C(CC(C)C)NC(=O)C(CCCN)NC(=O)C(C(C)C)NC(=O)C2CCCN2C(=O)C(Cc2ccccc2)NC1=O (centres undefined) | . | . | / | 25µM
Cc1ccc2cc(/C=C(\C#N)C(N)=O)c(N3CCCCC3)nc2c1 | . | 11µM | . | .
COc1cccc(/C=N/NC(=O)CC2C(=O)NN=C2C)c1O (centres undefined) | . | . | . | 8.9µM
O=C(CC1(O)C(=O)N(Cc2ccc3c(c2)OCO3)c2ccccc21)c1ccccc1 (centres undefined) | . | 8.9µM | . | .
Cc1ccsc1C1C(C#N)=C(N)N(N(C)C)C2=C1C(=O)CCC2 (centres undefined) | / | 14.1µM | / | .
CC(NC(=O)c1sc2ccccc2c1Cl)C1CCCO1 (centres undefined) | . | . | . | .
Cc1ccc(/C(N)=N/OC(=O)c2ccc(C)cc2Cl)cc1 | ? | . | . | .
CC[C@@H]1OC(=O)[C@H](C)[C@H](O[C@@H]2C[C@](C)(OC)[C@H](O)[C@H](C)O2)[C@H](C)[C@H](O[C@@H]2O[C@@H](C)C[C@@H](N(C)C)[C@@H]2O)[C@](C)(O)C[C@H](C)C(=O)[C@H](C)[C@H](O)[C@]1(C)O | . | . | / | .
N#Cc1c(NC(=S)NC(=O)C2CCCC2)sc2c1CCCCC2 | / | 10µM | ? | .
COc1ccc(C2=C(SC)CC2=NC(C)(C)C)cc1 | . | 18µM | ? | ?
CC(=O)Oc1ccc(N(c2ccccc2)S(=O)(=O)c2ccc(C)cc2)cc1 | / | ? | / | .
COc1ccccc1CC(=O)N1CCCC(CCC(=O)NCc2ccccc2F)C1 (centres undefined) | / | / | / | .
COc1ccc(CNC(C)C(=O)Nc2ccc3ccccc3c2)cc1OC (centres undefined) | / | . | / | .
SMILES | HPGD block | ALDH1A1 block | PNC inhibitor | KDM4E inh
Cc1c(Cl)ccc2c1NC(=O)[C@]21[C@@H]2C(=O)N(Cc3ccccc3)C(=O)[C@@H]2[C@@H]2CCCN21 | . | 2.8µM | -127 | .
N#Cc1c(NC(=O)c2cc([N+](=O)[O-])ccc2N2CCOCC2)sc2c1CCCC2 | 28µM | . | . | .
CCOC(=O)c1oc2ccccc2c1CN1CCOCC1 | . | 11µM | . | .
Cc1cccc(NC(=O)CSC2=NN3CCCC(=O)N=C3S2)c1C | / | 32µM | / | .
Cc1cccc(C)c1NC(=O)C[N+](C)(C)C | . | . | / | .
O=C(NCc1nnc(SCC(=O)N2CCCC2)o1)c1c(F)cccc1Cl | . | . | . | .
O=C(CSc1nnc(CNC(=O)c2ccccc2F)o1)Nc1ccc2c(c1)OCCO2 | . | 10µM | . | .
COc1ccc(NC(=O)CSc2ccccn2)cc1 | 25µM | . | . | .
CCc1cc(C(=O)c2ccc(OC)cc2)c(NC(=O)CN2CCCC2)s1 | / | 10µM | / | ?
O=C(NC1CCCCC1)c1cc(-c2ccco2)on1 | / | . | . | .
O=C(c1ccc(F)cc1)c1cnc(Nc2ccccc2)s1 | / | . | / | .
COc1cc(CNn2nnnc2N)cc(Br)c1OCc1c(Cl)cccc1Cl | 16µM | . | . | .
CC(C)(C)C(=O)NC(=S)NNC(=O)c1sc2ccccc2c1Cl | . | ? | -112 | .
COc1ccc(C(NC(C)=O)c2cc(Cl)c3cccnc3c2O)cc1OC (centres undefined) | / | . | / | .
Cc1cc(=O)c2c(O)c3c(O)cc(O)c4c5c(O)cc(O)c6c(O)c7c(=O)cc(C)c8c1c2c(c34)c(c65)c78 | 8.9µM | . | / | /
O=C1c2ccccc2C(=O)N1c1cccc(-c2csc(Nc3ccc4c(c3)OCO4)n2)c1 | . | 7.1µM | . | .
CC1Cc2nc(SCC(=O)N3CCN(c4ccccc4)CC3)n(CCc3ccccc3)c(=O)c2S1 (centres undefined) | . | . | ? | .
CC(=O)Nc1ccc(S(=O)(=O)NC2CCS(=O)(=O)C2)cc1Cl (centres undefined) | / | . | / | .
O=C(Cn1ncc(Cl)c(Cl)c1=O)N1CCN(S(=O)(=O)c2ccc3ccccc3c2)CC1 | / | 20µM | . | .
CCOC(=O)c1c(NC(=O)C2=C(C)NC(=S)NC2c2ccc(F)cc2F)sc(C)c1C (centres undefined) | . | 11µM | ? | ?
O=C(c1cc(N2C(=O)C3C4CCC(C4)C3C2=O)ccc1Cl)N1CCN(c2ccccc2F)CC1 (centres undefined) | . | . | -119 | .
O=C(NNC(=O)C1CC2CCC1C2)c1sc2ccccc2c1Cl (centres undefined) | . | 25µM | . | .
Cc1cccc(C)c1NC(=O)C(NC(=O)CN1C(=O)c2ccccc2C1=O)c1ccccc1 (centres undefined) | . | . | . | .
Cc1nc(-c2ccc(C(=O)N3CCOCC3)cc2)cs1 | 8.91µM | . | ? | .
Cc1ccc(-n2c(C3CC3c3ccc(Cl)cc3)n[nH]c2=S)cc1 (centres undefined) | 8.9µM | . | ? | .
O=C(CCCn1c(SCC(=O)NCC2CCCO2)nc2ccccc2c1=O)NCc1ccccc1 (centres undefined) | . | . | . | .
Cc1cc(NC(=O)CSc2nc(-c3ccco3)cc(C(F)(F)F)n2)no1 | . | . | -115.7 | .
Cc1ccc(O)c(C(=O)c2cc(C#N)c(=O)n(-c3c(C)n(C)n(-c4ccccc4)c3=O)c2)c1 | . | . | . | .

Compound activity from PubChem.
